MITF inhib = inhibitors of MITF; 0.28% of 37,000 active; inhibition, % (concentration not given with the values); TRPM1 promoter luciferase, luminescence, 24 h; in the data active means inhibition above about 85%;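 further: human melanocyte line stably carrying TRPM1 promoter luciferase reporter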
PD-1 reversal = activators reversing PD-1 mediated T-cell inhibition; primary human CD4 T cells, PD-L1 beads, CellTiter-Glo 96 h; activation, % (test concentration not listed); 29,000 tested, under 10 active; call rule not given here
NOMO-1 viab = STK33 inhibitor candidate reducing NOMO-1 cell viability; AID 2330; inhibition, % (test concentration not listed); 7.5% of 37,000 active; NOMO-1 AML viability, CellTiter-Glo luminescence, 72 h; in the data active means inhibition above about 80%
Hedgehog inh = Sonic Hedgehog pathway inhibition. Shh-LIGHT2 Gli-luciferase reporter, 30 h. inhibition, % (no concentration beside the values). 2.1% of 22,000 active. AID 2313;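 active means mean inhibition across valid replicates above about 65%, limit read from the data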;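 further: pathway switched on by Shh-conditioned medium diluted 1 in 25 in low serum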
Large screens that a line does not name were inactive. Rows were chosen to be rich in hits. Some 8.1% of all compounds tested hit in one or more screens of this group.

Cc1ccnc(NS(=O)(=O)c2ccc(NC(=O)c3ccc(Cl)cc3Cl)cc2)n1	none (no result: PD-1 reversal, Hedgehog inh)
CC(C)c1ccc2c(c1)CCC1[C@](C)(C(=O)O)CCC[C@]21C (stereo partly specified)	none
C[C@H](CO)N1C[C@H](C)[C@@H](CN(C)Cc2ccccc2)Oc2ccc(NC(=O)CCCCCC(=O)Nc3ccccc3N)cc2C1=O	none (no result: Hedgehog inh)
C[C@@H]1CN([C@@H](C)CO)C(=O)c2cccc(NS(=O)(=O)c3ccc(Cl)cc3)c2O[C@@H]1CN(C)C(=O)Nc1ccc(C(F)(F)F)cc1	MITF inhib 88.2, NOMO-1 viab 121.1
CCCc1cc(=O)[nH]c(Nc2nc(C)c3cc(OC)ccc3n2)n1	none (no result: Hedgehog inh)
COc1cc(Cl)c(C(Nc2ccccn2)c2cc(Cl)c3cccnc3c2O)cc1OC (stereo unspecified)	NOMO-1 viab 110 (no result: PD-1 reversal, Hedgehog inh)
C[C@@H]1CN([C@@H](C)CO)C(=O)c2cc(NS(=O)(=O)c3ccc(Cl)cc3)ccc2O[C@H]1CN(C)Cc1ccc(C(F)(F)F)cc1	NOMO-1 viab 107.1 (no result: Hedgehog inh)
CC(C)c1c(O)ccc2c1CCC1C(C)(C)CCC[C@]21C (stereo partly specified)	MITF inhib 106.3, NOMO-1 viab 109.0, Hedgehog inh inconclusive (no result: PD-1 reversal)
COc1ccc(CCNC(=S)NCCc2ccccc2)cc1OC	none
C[C@H]1CN([C@@H](C)CO)C(=O)c2cc(NS(=O)(=O)c3ccccc3)ccc2O[C@@H]1CN(C)CC1CCCCC1	none (no result: Hedgehog inh)
C[C@@H]1CCCCO[C@H](CN(C)S(=O)(=O)c2cccs2)[C@@H](C)CN([C@H](C)CO)C(=O)c2cc(NC(=O)Nc3ccc(C(F)(F)F)cc3)ccc2O1	NOMO-1 viab 90
COc1ccc(OC)c(NC(=O)CSc2nnnn2-c2ccccc2)c1	none (no result: Hedgehog inh)
CC(C)NC(=O)N(C)C[C@H]1Oc2ccc(N(C)C)cc2C(=O)N([C@H](C)CO)C[C@H]1C	none
COc1ccc(S(=O)(=O)Nc2cccc3c2O[C@@H](CN(C)C(=O)NC2CCCCC2)[C@@H](C)CN([C@H](C)CO)C3=O)cc1	NOMO-1 viab 114, Hedgehog inh 66
C[C@H]1CN([C@@H](C)CO)C(=O)c2cc(NC(=O)Nc3ccc(C(F)(F)F)cc3)ccc2O[C@H]1CN(C)S(=O)(=O)c1ccccc1	NOMO-1 viab 97 (no result: Hedgehog inh)
Cc1ccc(S(=O)(=O)Nc2ccc3c(c2)C(=O)N([C@H](C)CO)C[C@H](C)[C@@H](CN(C)Cc2ccc(Cl)c(Cl)c2)OCCCC[C@@H](C)O3)cc1	none (no result: PD-1 reversal)
Nc1nc(SCC(=O)c2ccccc2)nc2sc3c(c12)CCC3	none (no result: Hedgehog inh)
C[C@H](CO)N1C[C@H](C)[C@H](CN(C)Cc2ccc(C(F)(F)F)cc2)Oc2ccc(NC(=O)Nc3cccc4ccccc34)cc2CC1=O	NOMO-1 viab 125.4 (no result: PD-1 reversal, Hedgehog inh)
CO[C@H]1C[C@@H]2CC[C@@H](C)[C@@](O)(O2)C(=O)C(=O)N2CCCC[C@H]2C(=O)O[C@H]([C@H](C)C[C@@H]2CC[C@@H](O)[C@H](OC)C2)CC(=O)[C@H](C)/C=C(\C)[C@@H](O)[C@@H](OC)C(=O)[C@H](C)C[C@H](C)/C=C/C=C/C=C\1C	NOMO-1 viab 131.4
C[C@@H]1CN([C@@H](C)CO)C(=O)c2cc(NC(=O)Nc3ccc(C(F)(F)F)cc3)ccc2O[C@@H]1CN(C)C(=O)NC1CCCCC1	NOMO-1 viab 107.4
C[C@@H]1CN([C@@H](C)CO)C(=O)c2cc(NC(=O)C3CC3)ccc2O[C@H]1CN(C)C(=O)Nc1cccc2ccccc12	none
CC(=O)O[C@H]1C(=O)[C@@]2(C)[C@H]([C@H](OC(=O)c3ccccc3)[C@]3(O)C[C@H](OC(=O)[C@H](O)[C@@H](NC(=O)c4ccccc4)c4ccccc4)C(C)=C1C3(C)C)[C@]1(OC(C)=O)CO[C@@H]1C[C@@H]2O	NOMO-1 viab 141.1
COc1ccc(-n2nnnc2SCC(=O)Nc2cc(C)c(Cl)cc2OC)cc1	NOMO-1 viab 92.2 (no result: Hedgehog inh)
C[C@@H]1CN([C@@H](C)CO)C(=O)c2cccc(NC(=O)Nc3ccc(C(F)(F)F)cc3)c2O[C@H]1CN(C)Cc1ccc(Cl)c(Cl)c1	NOMO-1 viab 107
CC(C)NC(=O)Nc1cccc2c1O[C@H](CN(C)S(=O)(=O)c1ccc(Cl)cc1)[C@H](C)CN([C@@H](C)CO)C2=O	none
COc1ccc(NC(=O)Nc2ccc3c(c2)C(=O)N([C@@H](C)CO)C[C@H](C)[C@H](CN(C)Cc2ccc(Cl)c(Cl)c2)O3)cc1	NOMO-1 viab 104
Clc1cccc(Nc2nnc(-c3ccccc3)c3ccccc23)c1	Hedgehog inh 94
C[C@@H]1CN([C@H](C)CO)C(=O)c2cc(NS(=O)(=O)c3ccc(Cl)cc3)ccc2O[C@@H]1CN(C)Cc1ccc(C(F)(F)F)cc1	NOMO-1 viab 115.5 (no result: Hedgehog inh)
CC(=O)Oc1ccc2occ(C(=O)c3ccc(Br)s3)c2c1	none
C=C1CCC2C(C(=O)O)=COC(O[C@@H]3O[C@H](CO)[C@@H](O)[C@H](O)[C@H]3O)C12 (stereo partly specified)	none
Oc1ccc2c(c1O)OCC1c3cc4c(cc3OC21)OCO4 (stereo unspecified)	NOMO-1 viab 105.2
CCn1c(SCC(=O)Nc2ccc(Cl)c(Cl)c2)nnc1-c1ccccc1C	none (no result: Hedgehog inh)
O=C(c1ccccc1)c1ccc2nc(-c3cccc(NC(=O)C4CCCO4)c3)[nH]c2c1 (stereo unspecified)	NOMO-1 viab 100 (no result: Hedgehog inh)
C[C@@H]1CN([C@@H](C)CO)C(=O)Cc2cc(NC(=O)Nc3ccc4c(c3)OCO4)ccc2O[C@@H]1CN(C)Cc1ccc(C(F)(F)F)cc1	NOMO-1 viab 95
O=C(CC(Sc1ccc(Br)cc1)C(=O)O)c1ccc(Cl)cc1 (stereo unspecified)	NOMO-1 viab 115
CCN(CC)C(=S)C(=O)Nc1cc(C(F)(F)F)cc(C(F)(F)F)c1	NOMO-1 viab 109
O=C(COc1ccc(Br)cc1)Nc1cc(C(F)(F)F)ccc1N1CCOCC1	none (no result: Hedgehog inh)
C[C@H](CO)N1C[C@H](C)[C@@H](CN(C)C(=O)Nc2cccc3ccccc23)Oc2ccc(NS(=O)(=O)c3ccc(F)cc3)cc2C1=O	none (no result: Hedgehog inh)
C[C@@H]1CN([C@H](C)CO)C(=O)c2cc(NC(=O)Nc3ccc(F)cc3)ccc2O[C@@H]1CN(C)Cc1ccc(-c2ccccc2)cc1	NOMO-1 viab 92.1 (no result: PD-1 reversal)
Cc1cccc(OCC(=O)Nc2cccc(-c3nc4ccccc4[nH]3)c2)c1C	none (no result: Hedgehog inh)
COc1ccccc1C(=O)Nc1sc2c(c1C(=O)NCc1ccco1)CCCC2	NOMO-1 viab 91 (no result: Hedgehog inh)
COc1ccc(CCNC(=S)n2cc(C)cn2)cc1OC	NOMO-1 viab 110.6 (no result: Hedgehog inh)
C[C@H](CO)N1C[C@H](C)[C@H](CN(C)C(=O)Nc2ccc(C(F)(F)F)cc2)Oc2ccc(NC(=O)Nc3cccc4ccccc34)cc2CC1=O	none (no result: PD-1 reversal)
COc1nonc1NC(C)=O	none
C[C@@H]1CN([C@@H](C)CO)C(=O)c2cccc(NC(=O)c3ccncc3)c2O[C@@H]1CN(C)Cc1ccc(Cl)c(Cl)c1	none
C[C@@H]1CCCCO[C@@H](CN(C)Cc2ccc(C(=O)O)cc2)[C@@H](C)CN([C@H](C)CO)C(=O)c2cc(NC(=O)NC3CCCCC3)ccc2O1	none
C=C(C(=O)O[C@H]1C/C=C(/C)C[C@H](O)[C@H]2[C@H](C)C(=O)O[C@@H]2/C=C\1C)[C@@H]1CCC(=C)[C@@H]2C[C@H](O[C@@H]3O[C@H](CO)[C@@H](O)[C@H](O)[C@H]3O)C(=C)[C@@H]2C1	NOMO-1 viab 118
C[C@@H]1CCCCO[C@@H](CN(C)CC2CCCCC2)[C@@H](C)CN([C@H](C)CO)C(=O)c2cc(NC(=O)c3ccccc3)ccc2O1	NOMO-1 viab 116.8 (no result: Hedgehog inh)
